Experimental data as given in PubChem BioAssay (EPA / NIEHS).
Where “and” joins values, the source holds several entries; their conditions need not be identical. Identical values can stand only once. The source holds several records for some structures; these can differ, active in one and inactive in another. Calls of active or inactive are those of the source. Rule for the calls: active = hit-call score of the fitted dose curve at least 0.9, where 1 is the maximum; inactive = score below 0.9.

Assays:
[1] = BSK_3C_SRB: Viability Assessment in the BioMAP Diversity Plus: 3C Assay (AID 2283023); conditions: primary human endothelial cells (HUVEC);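 note: fitted both ways against DMSO so a hit may be signal rise or drop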
Method in brief: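 Absorbance at 560 nm of sulforhodamine B-stained (0.1%) total protein served as a cytotoxicity readout in human umbilical vein endothelial cells, 24 h after chemical treatment. Signal was fitted bidirectionally relative to DMSO.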

[2] = read-out: Matrix Metallopeptidase 1 (MMP1), MMP1 (gene 4312); assay: BSK_BE3C_MMP1: BioMAP Diversity Plus: BE3C Assay for Matrix Metallopeptidase 1 (MMP1) Biomarker Activity (AID 2283024); conditions: primary human bronchial epithelial cells; actives raise or lower the signal
Method in brief: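 Human bronchial epithelial cells (BE3C system) exposed to compound for 24 h; MMP1 then quantified by ELISA. Activity was fitted in both directions relative to DMSO.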

[3] = BSK_3C_Vis: BioMAP Diversity Plus: 3C Assay for Morphology Visualization (AID 2283025); conditions: primary human endothelial cells (HUVEC);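 note: fitted both ways so gain or loss versus DMSO counts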;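 for AC50: light microscopy image of cell morphology used as background control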
Method in brief: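 Chemicals were added to primary human umbilical vein endothelium, cells were incubated 24 h, and morphology was then visualized by light microscopy. Gain or loss of signal was fitted bidirectionally relative to DMSO.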

[4] = BSK_4H_SRB: Viability Assessment in the BioMAP Diversity Plus: 4H Assay (AID 2283027); conditions: primary human endothelial cells (HUVEC);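 note: cells exposed to compound for 24 h before staining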;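 for AC50: curves fitted both ways versus DMSO so AC50 may be loss or gain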
Method in brief: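 Absorbance at 560 nm of SRB-stained total protein served as the viability read-out in confluent primary human umbilical vein endothelium 24 h after chemical treatment. Curves were fitted bidirectionally against DMSO as negative control.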

[5] = BSK_BE3C_SRB: Viability Assessment in the BioMAP Diversity Plus: BE3C Assay (AID 2283028); conditions: primary human bronchial epithelial cells;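 for AC50: fitted both ways so AC50 may mark signal gain or loss versus DMSO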
Method in brief: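 Cells (human bronchial epithelial, primary) are treated with chemicals, and after 24 h the parallel cultures are fixed in 10% TCA. These are then stained with 0.1% SRB and read at 560 nm. Gain or loss of signal is fitted relative to DMSO.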

[6] = read-out: Thrombomodulin, THBD (gene 7056); assay: BSK_3C_Thrombomodulin: BioMAP Diversity Plus: 3C Assay for Thrombomodulin Biomarker Activity (AID 2283029); conditions: primary human endothelial cells (HUVEC); actives raise or lower the signal
Method in brief: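 Read-out is ELISA of thrombomodulin on human umbilical vein endothelium 24 h after chemical dosing. Gain or loss of signal is scored relative to DMSO. Overt cytotoxicity is checked in parallel cultures by sulforhodamine B staining.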

[7] = read-out: Urokinase-type plasminogen activator receptor (uPAR), PLAUR (gene 5329); assay: BSK_4H_uPAR: BioMAP Diversity Plus: 4H Assay for Urokinase-type plasminogen activator receptor (uPAR) Biomarker Activity (AID 2283030); conditions: primary human endothelial cells (HUVEC); actives raise or lower the signal
Method in brief: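 Cell-surface uPAR ELISA signal, measured 24 h after dosing human umbilical vein endothelial cells, was analyzed with bidirectional fitting relative to DMSO. Parallel SRB staining of total protein tracked overt cytotoxicity.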

[8] = read-out: Vascular endothelial growth factor receptor 2 (Homo sapiens) (UniProt P35968); assay: BSK_4H_VEGFRII: BioMAP Diversity Plus: 4H Assay for Vascular endothelial growth factor receptor 2 (VEGFR2) Biomarker Activity (AID 2283031); conditions: primary human endothelial cells (HUVEC); actives raise or lower the signal;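 for AC50: cell-surface VEGFR2 protein level quantified by ELISA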
Method in brief: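 ELISA read-out of VEGFRII in primary human umbilical vein endothelium, taken 24 h after chemical treatment. Responses are expressed relative to DMSO, with bidirectional fitting.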

[9] = read-out: Human Leukocyte Antigen - DR isotype (HLADR), HLA-DRA (gene 3122); assay: BSK_BE3C_HLADR: BioMAP Diversity Plus: BE3C Assay for Human Leukocyte Antigen - DR isotype (HLADR) Biomarker Activity (AID 2283032); conditions: primary human bronchial epithelial cells; actives raise or lower the signal
Method in brief: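 ELISA read-out of HLA-DR on human lung bronchial epithelial primary cells, measured 24 h post-dosing. Both increases and decreases were scored relative to DMSO vehicle.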

[10] = read-out: Vascular cell adhesion molecule 1 (VCAM1), VCAM1 (gene 7412); assay: BSK_4H_VCAM1: BioMAP Diversity Plus: 4H Assay for Vascular cell adhesion molecule 1 (VCAM1) Biomarker Activity (AID 2283033); conditions: primary human endothelial cells (HUVEC); actives raise or lower the signal
Method in brief: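 ELISA read-out of VCAM-1 on human umbilical vein endothelium 24 hours after chemical dosing; gain or loss of signal was fitted relative to DMSO, with sulforhodamine B staining of parallel cultures flagging overt cytotoxicity.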

[11] = read-out: Interferon-gamma inducible Protein 10 (IP10), CXCL10 (gene 3627); assay: BSK_BE3C_IP10: BioMAP Diversity Plus: BE3C Assay for Interferon-gamma inducible Protein 10 (IP10) Biomarker Activity (AID 2283034); conditions: primary human bronchial epithelial cells; actives raise or lower the signal
Method in brief: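 Chemical is dosed onto human lung bronchial epithelial primary cells, cultures are incubated 24 h, and IP-10 is then quantified by ELISA. Gain or loss of signal is fitted in both directions relative to DMSO.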

[12] = read-out: Monokine induced gamma interferon (MIG), CXCL9 (gene 4283); assay: BSK_BE3C_MIG: BioMAP Diversity Plus: BE3C Assay for Monokine induced gamma interferon (MIG) Biomarker Activity (AID 2283035); conditions: primary human bronchial epithelial cells; actives raise or lower the signal
Method in brief: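 MIG level was determined by ELISA after 24 h chemical treatment of primary human bronchial epithelial cells. Values were fitted bidirectionally with DMSO as the negative control and activity baseline.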

[13] = read-out: Transforming growth factor beta 1 (TGFb1), TGFB1 (gene 7040); assay: BSK_BE3C_TGFb1: BioMAP Diversity Plus: BE3C Assay for Transforming growth factor beta 1 (TGFb1) Biomarker Activity (AID 2283036); conditions: primary human bronchial epithelial cells; actives raise or lower the signal
Method in brief: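 Primary human lung bronchial epithelial cells; compound exposure 24 h; TGF-b1 by ELISA; bidirectional fit, DMSO baseline. Parallel SRB total-protein staining for cytotoxicity.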

[14] = read-out: Plasminogen activator inhibitor-1 (PAI1), SERPINE1 (gene 5054); assay: BSK_BE3C_PAI1: BioMAP Diversity Plus: BE3C Assay for Plasminogen activator inhibitor-1 (PAI1) Biomarker Activity (AID 2283037); conditions: primary human bronchial epithelial cells; actives raise or lower the signal
Method in brief: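 Primary human lung bronchial epithelial cells; chemical dosing; 24 h; PAI-1 measured by ELISA; bidirectional fit referenced to DMSO as negative control.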

[15] = read-out: urokinase plasminogen activator (uPA), PLAU (gene 5328); assay: BSK_BE3C_uPA: BioMAP Diversity Plus: BE3C Assay for urokinase plasminogen activator (uPA) Biomarker Activity (AID 2283038); conditions: primary human bronchial epithelial cells; actives raise or lower the signal
Method in brief: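 Bronchial epithelial cells (human, primary); chemical 24 h; uPA by ELISA; bidirectional fit vs DMSO. SRB (0.1%, after 10% TCA fixation, 560 nm) in parallel cultures for cytotoxicity.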

[16] = read-out: Urokinase-type plasminogen activator receptor (uPAR), PLAUR (gene 5329); assay: BSK_BE3C_uPAR: BioMAP Diversity Plus: BE3C Assay for Urokinase-type plasminogen activator receptor (uPAR) Biomarker Activity (AID 2283039); conditions: primary human bronchial epithelial cells; actives raise or lower the signal
Method in brief: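 Human bronchial epithelial primary cells; chemical exposure 24 h; uPAR by ELISA; bidirectional fit vs DMSO control.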

[17] = read-out: Interleukin-6 (IL6), IL6 (gene 3569); assay: BSK_CASM3C_IL6: BioMAP Diversity Plus: CASM3C Assay for Interleukin-6 (IL6) Biomarker Activity for (AID 2283040); conditions: primary human coronary artery smooth muscle cells; actives raise or lower the signal
[18] = read-out: Tissue plasminogen activator (tPA), PLAT (gene 5327); assay: BSK_BE3C_tPA: BioMAP Diversity Plus: BE3C Assay for Tissue plasminogen activator (tPA) Biomarker Activity (AID 2283041); conditions: primary human bronchial epithelial cells; actives raise or lower the signal
Method in brief: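 Primary human lung bronchial epithelial cultures receive test chemical; after 24 h, tPA is quantified by ELISA, and gain or loss of signal is fitted bidirectionally relative to DMSO baseline.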

[19] = read-out: Interleukin-8 (IL8), CXCL8 (gene 3576); assay: BSK_CASM3C_IL8: BioMAP Diversity Plus: CASM3C Assay for Interleukin-8 (IL8) Biomarker Activity (AID 2283042); conditions: primary human coronary artery smooth muscle cells; actives raise or lower the signal;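 note: IL-8 protein level quantified by ELISA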
[20] = read-out: Pselectin, SELP (gene 6403); assay: BSK_4H_Pselectin: BioMAP Diversity Plus: 4H Assay for Pselectin Biomarker Activity (AID 2283026); conditions: primary human endothelial cells (HUVEC); actives raise or lower the signal
Method in brief: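 ELISA read-out of P-selectin on human umbilical vein endothelium after 24 h of dosing. Values derive from bidirectional fitting relative to DMSO. Parallel SRB protein staining flagged overt cytotoxicity.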

Measured: AC50

ClC(Cl)=C(c1ccc(Cl)cc1)c1ccc(Cl)cc1
active: [1] 29.2 µM | [2] 25.2 µM | [3] 37.3 µM | [4] 30.6 µM | [7] 32.8 µM | [8] 34.9 µM | [10] 28.6 µM | [15] 13.1 µM
inactive: [5] | [6] | [9] | [11] | [12] | [13] | [14] | [16] | [17] | [18] | [19]

Cc1ccccc1CO[C@@H]1C[C@@]2(C(C)C)CC[C@]1(C)O2
active: [1] 31.3 µM | [15] 11.2 µM
inactive: [2] | [3] | [20] | [4] | [5] | [6] | [7] | [8] | [9] | [10] | [11] | [12] | [13] | [14] | [16] | [17] | [18] | [19]

C[C@]12CCC(=O)C=C1CC[C@@H]1[C@@H]2CC[C@]2(C)C(=O)CC[C@@H]12
inactive: [1] | [2] | [3] | [20] | [4] | [5] | [6] | [8] | [9] | [10] | [11] | [12] | [13] | [14] | [15] | [16] | [17] | [18] | [19]

c1cc2ccc3cccc4ccc(c1)c2c34
inactive: [1] | [2] | [3] | [20] | [4] | [5] | [6] | [7] | [8] | [9] | [11] | [12] | [13] | [14] | [15] | [16] | [17] | [18] | [19]
active: [10] 15.5 µM

O=S(=O)(O)C(F)(F)C(F)(F)C(F)(F)C(F)(F)C(F)(F)C(F)(F)F
inactive: [1] | [2] | [3] | [4] | [5] | [6] | [7] | [8] | [10] | [11] | [12] | [13] | [14] | [15] | [16] | [17] | [18] | [19]
active: [2] 44.3 µM and 37.7 µM

O=C(O)C(F)(F)C(F)(F)C(F)(F)C(F)(F)C(F)(F)C(F)(F)C(F)(F)C(F)(F)F
active: [1] 54.3 µM and 51.6 µM | [2] 52.4 µM and 50.9 µM | [4] 44 µM and 46.1 µM | [5] 34.8 µM and 49.8 µM | [9] 29.7 µM and 44.1 µM and 45.2 µM | [10] 41.7 µM | [11] 27.7 µM and 45.9 µM and 43.7 µM | [12] 32.7 µM and 50.1 µM and 52.7 µM | [13] 26.2 µM | [14] 32.3 µM and 23.3 µM and 40.2 µM | [15] 37.2 µM and 49.1 µM and 30 µM | [16] 35.1 µM and 47.8 µM and 48.6 µM | [18] 20 µM and 23.6 µM and 21.6 µM
inactive: [1] | [2] | [3] | [20] | [4] | [6] | [7] | [8] | [10] | [17] | [19]

Cc1cc(O)ccc1Cl
inactive: [1] | [2] | [3] | [20] | [4] | [5] | [6] | [7] | [8] | [10] | [11] | [12] | [13] | [14] | [15] | [16] | [17] | [18] | [19]

CC(C)C(=O)OCC(C)(C)C(OC(=O)C(C)C)C(C)C (centres undefined)
inactive: [1] | [2] | [3] | [20] | [4] | [5] | [6] | [7] | [8] | [10] | [11] | [12] | [13] | [14] | [15] | [16] | [17] | [18] | [19]

O=S(=O)(O)C(F)(F)C(F)(F)C(F)(F)C(F)(F)F
inactive: [1] | [2] | [3] | [20] | [4] | [5] | [6] | [7] | [8] | [9] | [10] | [11] | [12] | [13] | [14] | [15] | [16] | [17] | [18] | [19]

O=C(NC(=O)c1c(F)cccc1F)Nc1cc(Cl)c(OC(F)(F)C(F)F)c(Cl)c1
inactive: [1] | [2] | [20] | [4] | [5] | [6] | [7] | [8] | [9] | [10] | [11] | [12] | [13] | [14] | [15] | [16] | [17] | [18] | [19]
active: [3] 39 µM

CCC(C)(CC)c1cc(NC(=O)c2c(OC)cccc2OC)on1
inactive: [1] | [2] | [3] | [20] | [4] | [5] | [6] | [7] | [8] | [9] | [10] | [11] | [12] | [13] | [14] | [15] | [16] | [17] | [18] | [19]
